# In the library only some 1.5% were active in any assay of this set; here they are far more common.
# MEX-5 binding – MEX-5 zinc finger RNA-binding disruptors – biochemical, C. elegans, fluorescence polarization, MLPCN library, primary screen | AID 1832, 2009 | Zinc finger protein mex-5 (Caenorhabditis elegans), Q9XUB2 | hit rate 0.38% among 300,000 | activity score (negative = inhibition of binding), % at 10 µM | MEX-5/FITC-TCR2 RNA binding; hits give low values;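 active = inhibition past about -25% in most replicates, and total fluorescence under double the plate's negative control median, limit read from the data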;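 also: 0% = DMSO and -100% = 5 µM competing unlabeled TCR2 RNA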
# GLD-1 TGE inh – GLD-1/TGE RNA complex disruptors, primary screen, biochemical, fluorescence polarization. purified GLD-1 + fluorescein TGE RNA. Female germline-specific tumor suppressor gld-1 (Caenorhabditis elegans), Q17339. AID 2280, 2010. inhibition, % at 5.96 µM. hit rate 0.44% among 320,000;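 active = percent inhibition above a per-plate cutoff, the plate mean of test compounds plus 3 SD, cut at about 30% in these data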;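 also: 0% = DMSO wells with GLD-1 and probe and 100% = wells lacking GLD-1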
# Target sequence (Q17339 whole entry, looked up): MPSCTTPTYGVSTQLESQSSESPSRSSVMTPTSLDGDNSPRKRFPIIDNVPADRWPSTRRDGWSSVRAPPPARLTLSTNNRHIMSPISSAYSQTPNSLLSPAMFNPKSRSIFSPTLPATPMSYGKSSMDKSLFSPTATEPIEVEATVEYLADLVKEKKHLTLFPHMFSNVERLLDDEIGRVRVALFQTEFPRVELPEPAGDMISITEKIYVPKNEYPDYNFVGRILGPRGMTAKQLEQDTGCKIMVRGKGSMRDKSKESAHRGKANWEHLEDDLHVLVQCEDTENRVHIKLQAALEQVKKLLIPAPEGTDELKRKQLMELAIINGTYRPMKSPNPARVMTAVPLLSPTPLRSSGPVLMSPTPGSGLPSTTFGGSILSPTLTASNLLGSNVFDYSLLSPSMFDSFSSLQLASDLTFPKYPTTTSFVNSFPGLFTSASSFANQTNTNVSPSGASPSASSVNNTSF
# IDE cell activ – human IDE activators in live cells, primary screen, fluorescence polarization, HEK cells, FAbeta-B substrate; Insulin-degrading enzyme (Homo sapiens), P14735; FAbeta-B cleavage; 0% vehicle, 100% cell-free pure enzyme wells; activation, % at 5.96 µM; hit rate 0.073% among 340,000;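 active = activation above the mean of all tested compounds plus 3 SD, set per screening campaign, cut at about 17% in these data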
# IDE inh – human IDE inhibitors in live cells, primary screen, fluorescence polarization, HEK cells, FAbetaB substrate | Insulin-degrading enzyme (Homo sapiens), P14735 | inhibition, % at 5.59 µM | hit rate 0.41% among 320,000 | FAbetaB cleavage;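 active = percent inhibition above the average of all tested compounds plus 3 SD, set per screening campaign, cut at about 16% in these data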;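 also: IDE supplied by intact live HEK cells; FP after avidin binding of uncleaved biotin substrate so inhibition keeps polarization high; 0% = DMSO wells and 100% = 60 µM reference IDE inhibitor Ii1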
# Bcl-xL primary – inhibitors of human Bcl-xL, primary screen, biochemical, fluorescence polarization, HTS | Bcl-2-like protein 1 (Homo sapiens), Q07817 | GST-Bcl-xL / FITC-Bim BH3 peptide fluorescence polarization | inhibition, % at 10.9 µM | hit rate 0.7% among 320,000 | AID 2129, 2009;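 active = inhibition above the mean of all tested compounds plus 3 SD, cutoff set per campaign, cut at about 30% in these data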;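 also: 0% = DMSO wells and 100% = unlabeled Bim-BH3 peptide competitor; inhibitors lower millipolarization by displacing the labeled peptide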
# Target sequence (Q07817 whole entry, looked up): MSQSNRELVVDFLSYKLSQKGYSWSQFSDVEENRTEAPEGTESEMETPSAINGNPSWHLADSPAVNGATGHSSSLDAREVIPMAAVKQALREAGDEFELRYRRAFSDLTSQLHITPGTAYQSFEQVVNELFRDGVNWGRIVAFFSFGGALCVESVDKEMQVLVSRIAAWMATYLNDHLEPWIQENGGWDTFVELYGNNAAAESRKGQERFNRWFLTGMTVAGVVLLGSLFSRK
# MCL1-BIM inh – inhibitors of MCL1 binding to BIM-BH3, primary screen, biochemical, fluorescence polarization. Induced myeloid leukemia cell differentiation protein Mcl-1 (Homo sapiens), Q07820. AID 2057, 2009. GST-MCL1 / FITC-Bim-BH3 fluorescence polarization. inhibition, % at 10.9 µM. hit rate 0.68% among 320,000;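 active = inhibition above the mean inhibition of all tested compounds plus 3 SD, set per campaign, cut at about 40% in these data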;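 also: 0% = DMSO wells and 100% = unlabeled Bim-BH3 peptide control; higher means more loss of mP so more displacement of Bim peptide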
# IDE cell inh cf – human IDE inhibitors in live cells, confirmation, fluorescence polarization, HEK cells, FAbetaB substrate. shares compounds with IDE inh. FAbetaB cleavage. inhibition, % at 5.59 µM. hit rate 51% among 1,200;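 active = mean inhibition across triplicate wells above the cutoff set by the earlier primary insulin-degrading enzyme screen, cut at about 16% in these data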;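 also: 0% = DMSO wells and 100% = 60 µM reference IDE inhibitor Ii1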
# HEK293 tox – cytotoxicity in HEK cells, cytotoxicity control for IDE inhibitor project, cell-based, luminescence; shares compounds with IDE inh; HEK293 cytotoxicity, ATP luminescence; inhibition, % at 5.59 µM; hit rate 28% among 1,200; AID 449730, 2010; in the data active = inhibition above about 22%;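 also: 0% = vehicle wells and 100% = reference cytotoxic drug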
# IDE FP artifact – fluorescent or optically active artefacts, dose response, artefact control for IDE inhibitor project, biochemical, fluorescence polarization; shares compounds with IDE inh; FP counterscreen for fluorescent artifacts, IDE probe project; IC50, µM; 30 tested, under 10 active; AID 588718, 2011; call rule not given here
# * hit, by the source's call; ? = inconclusive; nt = no result given.
SMILES,MEX-5 binding,GLD-1 TGE inh,IDE cell activ,IDE inh,Bcl-xL primary,MCL1-BIM inh,IDE cell inh cf,HEK293 tox,others
COc1cc(Cl)c(C)cc1NC(=S)NN,2,-1,6,3,4,3,nt,nt,
CN1Cc2sc(NC(=S)NC(=O)c3ccccc3)c(C#N)c2CC1(C)C,0,-126,nt,58*,-40,-92,4,15,
CCC1CCCN1Cn1cnc2c([nH]c3ccc(Cl)cc32)c1=O (stereo not given),1,5,-3,17*,4,1,1,21,
CCCCN(C(=O)COc1ccc(C)cc1OC)c1c(N)n(CCC)c(=O)[nH]c1=O,0,5,3,6,1,-2,nt,nt,
CC(C)(C)NC(=O)CCN(/N=C/c1ccc([N+](=O)[O-])o1)C1=NS(=O)(=O)c2ccccc21,nt,-2,3,-6,7,-5,nt,nt,
Cc1cc(C)c2c(=O)n(CC(=O)N3CCC(N4CCCCC4)CC3)sc2n1,0,-1,-56,7,4,17,nt,nt,
COc1cccc(-n2cc(C(=O)NC(C)C)c3ccccc3c2=O)c1,2,-1,5,-4,2,6,nt,nt,
Cc1cccc(-c2nnc(SCc3nc4ccccc4[nH]3)n2Cc2ccco2)c1,-3,10,-20,37*,-6,-2,31*,21,IDE FP artifact=>55
COc1ccc(OCCNC(=O)Nc2cc(F)c(F)cc2Cl)cc1,3,10,-9,18*,1,5,3,6,
CCCCOc1ncnc2c1[nH]c1ccccc12,0,0,-10,7,5,-6,nt,nt,
COc1ccc(-c2nnc(Nc3nc4c(OC)cccc4s3)o2)c(OC)c1,?,4,-19,13,5,8,nt,nt,
Cn1cc(/C=C2\SC(=S)N(NC(=O)c3ccccc3)C2=O)c2ccccc21,4,-158,-54,28*,-42,-78,46*,15,
Cn1c(=O)c(C(=O)CN2CCCc3ccccc32)c(N)n(Cc2ccccc2)c1=O,6,-6,0,31*,21,23,17*,22,IDE FP artifact=>55
CC(Sc1nnc(C2CC2)n1C1CC1)C(=O)N(C)Cc1cccc(F)c1 (stereo not given),nt,2,-5,3,4,1,nt,nt,
CC(NC(=O)CN(C)Cc1ccc(Br)cc1)c1ccccc1 (stereo not given),0,3,-4,-1,-2,2,nt,nt,
CCOc1ccc(/C=C2/SC(=O)NC2=S)cc1,-2,67*,-3,33*,48*,50*,2,14,
NNC(=O)c1csc(-c2cccc(C(F)(F)F)c2)n1,1,-3,5,-3,-3,9,nt,nt,
CCNc1ccc(Br)cc(C(=O)/C=C/c2ccc(Cl)cc2)c1=O,-4,4,-2,2,-24,-80,nt,nt,
Cc1cc(C)n2[nH]c(=O)c(N=Nc3ccccc3)c2n1,-6,-6,0,2,6,10,nt,nt,
O=c1oc2cc(O)ccc2cc1-c1nc2c(s1)CCc1ccccc1-2,nt,100*,31*,128*,37*,27,26*,16,
CNC(=O)c1c(NC(=O)c2ccc(S(=O)(=O)N3CCCC3)cc2)sc2c1CCN(C(C)C)C2,-1,-101,nt,43*,-83,-133,6,16,
COc1cc(Cl)c(C)cc1NC(=O)CN1C(=O)C2CCCCC2C1=O (stereo not given),nt,-4,3,-1,-2,-10,nt,nt,
CC(=O)Oc1c(Cl)cc(Cl)cc1/C=C/c1ccc2ccccc2n1,2,0,-65,45*,0,-6,68*,12,
CC(=O)N1CC[n+]2c(-c3ccc(Cl)cc3)csc21,0,9,-14,22*,16,21,2,14,
COc1ccc(C2CC3(O)NC(=O)C(C#N)(C3C)C2(C#N)C#N)cc1 (stereo not given),-4,-3,nt,7,3,-4,nt,nt,
SMILES,MEX-5 binding,GLD-1 TGE inh,IDE cell activ,IDE inh,Bcl-xL primary,MCL1-BIM inh,IDE cell inh cf,HEK293 tox,others
COc1cccc(/C=N/n2c(SC)nnc2-c2ccccc2)c1O,-4,-3,-34,25*,10,8,40*,27*,
CCOc1ccccc1-n1c(SCC(N)=O)nnc1-c1cccnc1,0,5,-33,17*,-8,-7,13,9,
O=C(Nc1ccc2nc3ccccc3nc2c1)c1ccc(Br)cc1,-13,5,0,0,30,24,nt,nt,
Cc1cc(Cl)ccc1OCc1nnc2n1CCCCC2,1,-8,-14,16,1,-3,nt,nt,
COc1ccc2cc(C(=O)C3CCCN(C(=O)Cc4c(C)noc4C)C3)ccc2c1 (stereo not given),-2,6,-1,-4,-2,-3,nt,nt,
Cc1ccc(N2CC(C)Cn3c2nc2c3c(=O)[nH]c(=O)n2C)cc1C (stereo not given),1,-3,-3,3,6,0,nt,nt,
Cn1nccc1C(=O)N/N=C/c1c(O)ccc2ccccc12,-5,-50,-17,16*,-5,-8,22*,111*,
COc1ccc2nc3sc(C(=O)NCCCN4CCc5ccccc5C4)cc3cc2c1,3,8,-8,20*,12,-4,3,11,
OCC[n+]1ccc(/C=C/c2c[nH]c3ccccc23)cc1,?,50*,-29,24*,7,-67,39*,57*,
CC(=O)c1c(C)nn(CC(O)COc2ccc3ccccc3c2)c1C (stereo not given),-1,6,1,8,3,-4,nt,nt,
O=C(NCc1ccccc1)c1ccccc1C(=O)c1ncc[nH]1,-3,-2,7,1,0,-4,nt,nt,
CCCN(CC(=O)Nc1ccc(F)c(F)c1F)C(=O)Cc1ccc(OC)c(S(=O)(=O)N2CCOCC2)c1,nt,nt,-1,nt,nt,nt,nt,nt,
Cc1cc([N+](=O)[O-])cc2c1NC(=O)C2(O)N1CCOCC1 (stereo not given),-2,-3,0,5,3,14,nt,nt,
Cc1c(NC(=O)c2cc3c(s2)-c2ccccc2OC3)cccc1[N+](=O)[O-],1,3,-9,27*,7,9,2,39*,

# Assay outcomes from PubChem.
